Molecules are shown by their SMILES. The whole screen tested about 87,000 compounds, of which about 540 (0.62%) were called active. No rule for the calls is given here. For the sample, actives were picked, then their nearest neighbours and some compounds at random. Entries with a potency or affinity are not part of this list.

This passage reports outcome results from PubChem BioAssay AID618 (Sanford-Burnham Center for Chemical Genomics, 2007).

The test is described as follows: inhibitors of MT1-MMP promoter transcription, cell-based, luciferase reporter, luminescence (AID 618).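 Also: actives suppress MT1-MMP promoter-driven transcription so potencies describe inhibitors.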 As to conditions: MT1-MMP promoter luciferase reporter cells. (In general: Reporter assays use an easily measured gene product as a stand-in for the process of interest.)
For the molecule `CN(C)CCNC(=O)c1coc(=O)c(Br)c1`, the outcome was inactive. Take `NS(=O)(=O)c1ccc(NS(=O)(=O)c2cccs2)cc1`: the outcome was inactive.

As for `O=C(O)c1cccc(-c2nnn(Cc3ccccc3)n2)c1`, the molecule was called inactive. For the molecule `CCCCc1ccc(-c2nc(N)n[nH]2)cc1`, the molecule was classed as inactive. Consider `Cc1ccc2c(c1)c(=O)c1c3n2CCN(C(=O)CCl)C3CC1` (configuration not stated), for which the outcome was active. The same measure for `Cc1ccc(-c2nc(-c3ccccn3)no2)cc1Cl`: “active”. The same measure for `CC(=O)Nc1ccc(SCC(=O)c2cc(C)n(C)c2C)cc1`: “inactive”; for `Nc1ccc2c(c1)-c1ccccc1S(=O)(=O)N2`: “inactive”. The same measure for `CCCn1nnc(NC(=O)c2cccc(Cl)c2)n1`: “inactive”; for `CC1=CC(C)(C)Nc2ccc(OC(=O)c3cccnc3)cc21`: “inactive”.

Turning to `CCc1nnc2n1N=C(c1ccc(OC)cc1)CS2`, the result was inactive. On to `COCc1nnc(NC(=O)c2sc3ccccc3c2Cl)s1`, for which the molecule was called inactive. Take `COc1ccc(NC(=O)CN(C2CCCCC2)S(C)(=O)=O)cc1OC`: the outcome was inactive. `COc1ccc(CCNC(=O)Cn2cnc3c(nnn3Cc3ccccc3F)c2=O)cc1OC`: the outcome was inactive. As for `CCC1(c2ccccc2)NC(=O)N(CC(=O)Nc2cccc(C#N)c2)C1=O` (configuration not stated), the molecule was called inactive. `CC(C)Nc1ncnc2c1cnn2-c1ccccc1`: the call was inactive. With `CC(=O)N(CCc1ccccc1C)Cc1cc2cc3c(cc2[nH]c1=O)OCO3`, the call was inactive. Regarding `O=C(O)C1CCN(S(=O)(=O)c2ccc(Oc3ccccc3)cc2)CC1`, the outcome was inactive. The same measure for `O=C(COc1ccccc1Cl)Nc1ccc(Cl)cn1`: “inactive”; for `CCN(CC)C(=O)C(C)N(C#N)c1nc(NC(C)C)nc(NC(C)C)n1` (configuration not stated): “inactive”; for `O=C(Cc1ccccc1)Nc1nc2ccccc2[nH]1`: “inactive”.

On to `CC(Oc1ccc(C(=O)NCCc2ccccc2)cc1)C(=O)O` (configuration not stated), for which the result was inactive. On to `O=C1CCCCCN1C(=O)c1ccc(C(=O)N2CCCCCC2=O)cc1`, for which the call was inactive.

Take `COc1ccc(C(=O)N2CCc3cc(OC)c(OC)cc3C2)cc1OC`: the call was inactive. On to `O=C(c1ccco1)N1c2ccccc2Sc2ccccc21`, for which the molecule was classed as inactive. On to `Cc1nc2ccccc2nc1N1CCC(C)CC1`, for which the outcome was inactive. As for `CCOc1ccccc1C(=O)Nc1nnc(CC)s1`, the molecule was called inactive. In the case of `S=C(Nc1ccccc1)c1ccccn1`, the molecule was classed as inactive.

Regarding `COc1ccc(C)cc1S(=O)(=O)N(C)CC(=O)Nc1ccc2c(c1)OCO2`, the outcome was inactive. In the case of `CCOc1cc(N2CCOCC2)c(OCC)cc1NC(=O)CCS(=O)(=O)c1ccc(Cl)cc1`, the molecule was called inactive.

For the molecule `COC(=O)c1ccc(-c2nc3ccc(C)cc3o2)cc1`, the outcome was inactive.

Turning to `CCOc1ccc(C2=Nn3c(nnc3-c3ccccc3OC)SC2)cc1`, the molecule was classed as active.

Regarding `Cc1cc2nc(-c3cccc(NC(=O)c4ccc(Br)o4)c3C)oc2cc1C`, the result was inactive. As to `O=C(O)c1cccc(-c2nnn(Cc3ccccc3Cl)n2)c1`, the call was inactive. For the molecule `CCC(CC)C(=O)NCCc1cc2c(C)ccc(C)c2[nH]c1=O`, the result was inactive. As to `CCOc1ccc(NC(=O)c2cnccn2)cc1`, the result was inactive. Turning to `CC1=CC(C)(C)N(S(=O)(=O)c2ccc(F)cc2)c2ccc(C)cc21`, the outcome was inactive. Next, `O=S(=O)(c1ccc2c(c1)C(=NO)c1cc(S(=O)(=O)N3CCCCC3)ccc1-2)N1CCCCC1`: “active”; `O=C(Cc1ccc(Br)cc1)OCC(=O)c1ccc2c(c1)OCCO2`: “inactive”. The same measure for `COc1nc(-c2ccc(C)cc2)ccc1-c1noc(-c2ccco2)n1`: “inactive”; for `CN1/C(=C\C(=O)C(F)F)C(C)(C)c2ccccc21`: “inactive”; for `COc1cccc(CC2CC(=O)N(CCc3ccc4c(c3)OCO4)C2=O)c1` (configuration not stated): “inactive”. Next, `Cc1ccc2[nH]c(=O)c(-c3noc(C(C)C)n3)cc2c1`: “inactive”; `NC(=O)c1ccccc1N/C=C/C(=O)c1ccc(Cl)cc1`: “inactive”; `CC(=O)Nc1cc2nn(-c3ccccc3)nc2cc1Cl`: “inactive”.

As for `Cn1c(=O)c2c(nc(SCC(=O)NCc3ccc4c(c3)OCO4)n2Cc2ccc(F)cc2)n(C)c1=O`, the result was inactive. `CC1(C)CC(=O)c2cc(C(=O)NC3CCSC3=O)c(=O)n(-c3ccccc3)c2C1` (configuration not stated): the result was inactive. On to `Cc1ccc(Cc2nc(-c3ccccn3)no2)cc1`, for which the call was inactive. For `O=C(c1ccc(CS(=O)(=O)c2ccccc2)o1)N1CCOCC1`, the molecule was called inactive.

In the case of `CCCNCC(O)COc1ccccc1C(=O)CCc1ccccc1` (configuration not stated), the call was active. Turning to `Cc1c(C(=O)OC2CCCC2)[nH]c2c1C(=O)CC(c1ccco1)C2` (configuration not stated), the outcome was active. As for `CCn1cc(Br)c(C(=O)Nc2cccc(SC)c2)n1`, the call was inactive. In the case of `CN(C)c1ccc(-c2noc(-c3ccccc3O)n2)cc1`, the result was active. Turning to `CCOC(=O)C1CCCN(c2ncnc3c2[nH]c2cccc(OC)c23)C1` (configuration not stated), the outcome was inactive. For `CCCC(=O)c1ccc(N2CCOCC2)c(F)c1`, the result was inactive. Next, `Cc1cc(NC(=O)CSc2nc3c(c(=O)n2CCc2ccccc2)SC(C)C3)no1` (configuration not stated): “inactive”. With `NC(=O)CSc1nnnn1-c1ccc2c(c1)OCCO2`, the molecule was classed as inactive. Next, `Cc1ccc2[nH]c(C(=O)O)c(-c3ccccc3)c2c1`: “inactive”; `Cc1ccc(NC(=O)CN(C)C(=O)CSc2nc3ccccc3c(=O)n2Cc2ccco2)cc1`: “inactive”. In the case of `CC(=O)Nc1ccc2nc(-c3ccccn3)[nH]c2c1`, the call was inactive. Next, `CCOC(=O)CNC(=O)c1sc2nc(C)cc(C)c2c1N`: “inactive”; `Cc1cc(NCCCn2ccnc2)n2nc(C)c(-c3ccccc3)c2n1`: “inactive”. Regarding `COc1ccc(-c2cn3cc(C)ccc3n2)cc1OC`, the result was inactive. Next, `CCC(=O)Nc1cc2nn(-c3ccccc3)nc2cc1Cl`: “active”. Consider `CC1=CC(=C2C(=O)c3ccccc3C2=O)C=C(C)O1`, for which the result was inactive. For `COC(=O)c1sc(S(=O)(=O)NCc2cccs2)c(C(=O)OC)c1C`, the call was inactive.

As to `CCOc1ccccc1CNC(=O)C1CCCN(c2nc3ccccc3o2)C1` (configuration not stated), the call was inactive. The same measure for `COc1ccc2[nH]c3nc(SCc4nnc(-c5ccccc5)o4)nnc3c2c1`: “inactive”. Next, `CCn1cc(C(=O)N2CCc3ccccc3C2)c(=O)c2cc(S(=O)(=O)N3CCCCC3)ccc21`: “inactive”; `CCOc1ccc(C(=O)NCCCn2ccnc2)cc1`: “inactive”. As for `Cc1cccc(-c2noc(-c3ccc(F)cc3)n2)c1`, the outcome was active. For `O=C(NCC(c1cccs1)N1CCOCC1)c1ccc(Cl)s1` (configuration not stated), the molecule was called active.
